Experimental findings from the supplement of paper PMC6992640 are described below.

Molecules are shown by their SMILES.

For this test, the system named is UCD52 (cells of a triple-negative basal-like breast cancer xenograft). In words: cell viability of combination (% of vehicle); higher = less cytotoxic. The note with it: 1 µM; 72 h; partner dose: 10 nM. As for the experimental part:
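PDX cells were treated for 72 h with each drug at 1 µM plus carfilzomib (10 nM; 100 nM for WHIM2). Luciferase viability is expressed as percent of vehicle.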
As for `CCCCCCCCCCCCCCCC[n+]1ccccc1.[Cl-]` [Cetylpyridinium Chloride] + CC(C)C[C@H](NC(=O)[C@H](CCc1ccccc1)NC(=O)CN1CCOCC1)C(=O)N[C@@H](Cc1ccccc1)C(=O)N[C@@H](CC(C)C)C(=O)[C@@]1(C)CO1 [Carfilzomib], the “cell viability of combination” value turned out to be 48.1. For `Cc1cc(C(C#N)c2ccc(Cl)cc2)c(Cl)cc1NC(=O)c1cc(I)cc(I)c1[O-].[Na+]` (stereo not given) [Closantel Sodium] + CC(C)C[C@H](NC(=O)[C@H](CCc1ccccc1)NC(=O)CN1CCOCC1)C(=O)N[C@@H](Cc1ccccc1)C(=O)N[C@@H](CC(C)C)C(=O)[C@@]1(C)CO1 [Carfilzomib] the value was 65.9; for `CCCCCCCCCCCC[N+](C)(C)CCOc1ccccc1.[Br-]` [Domiphen Bromide] + CC(C)C[C@H](NC(=O)[C@H](CCc1ccccc1)NC(=O)CN1CCOCC1)C(=O)N[C@@H](Cc1ccccc1)C(=O)N[C@@H](CC(C)C)C(=O)[C@@]1(C)CO1 [Carfilzomib], 57.1. Then `CCCCCCCCCCCCCCCC[N+](C)(C)C.[Br-]` [Cetrimonium Bromide (CTAB)] + CC(C)C[C@H](NC(=O)[C@H](CCc1ccccc1)NC(=O)CN1CCOCC1)C(=O)N[C@@H](Cc1ccccc1)C(=O)N[C@@H](CC(C)C)C(=O)[C@@]1(C)CO1 [Carfilzomib], with 53.1. With `Cc1cc(C(C#N)c2ccc(Cl)cc2)c(Cl)cc1NC(=O)c1cc(I)cc(I)c1O` (stereo not given) [Closantel] + CC(C)C[C@H](NC(=O)[C@H](CCc1ccccc1)NC(=O)CN1CCOCC1)C(=O)N[C@@H](Cc1ccccc1)C(=O)N[C@@H](CC(C)C)C(=O)[C@@]1(C)CO1 [Carfilzomib], the “cell viability of combination” value is 65.7.
